Source: PubChem BioAssay AID1159580 (chemical genetic matrix, 2015)
Where “and” joins values, the source holds several entries; their conditions need not be identical. Identical values can stand only once. The campaign covered roughly 5,500 compounds. About 2,000 (36%) were called active. About 18% were inconclusive and are not listed. No stated cut-off is given here; in the data, active means normalized growth mostly below about 0.91 (no sharp cut-off); inconclusive means no clear call, values can overlap the other calls; inactive means mostly above about 0.92. The list shows a part of the results.

Experiment: chemical genetic growth profiling, strain panel (AID 1159580);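 further: tested at 20 µM; growth read once vehicle control cultures reached saturation at 30 °C; 1 = growth at the plate median or of vehicle wells; lower values mean less growth of the strain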
Conditions: growth OD

Measured: normalized growth

O=C1NC(O)=NC1(c1ccccc1)c1ccccc1
inactive: S. cerevisiae deletion strains, locus YJR075W, strain HOC1, active compounds read low 1.01 | S. cerevisiae deletion strains, locus YKL009W, strain mrt4, active compounds read low 1.01 | S. cerevisiae deletion strains, locus YKL068W, active compounds read low 1.02 | S. cerevisiae deletion strains, locus YKL085W, strain MDH1 (second series), active compounds read low 1 | S. cerevisiae deletion strains, locus YKL085W, strain MDH1, active compounds read low 1 | S. cerevisiae deletion strains, locus YKL160W, strain elf1, active compounds read low 1.03 | S. cerevisiae deletion strains, locus YKL190W, strain CNB1, active compounds read low 1.01 | S. cerevisiae deletion strains, locus YKR001C, strain vps1, active compounds read low 1.01 | S. cerevisiae deletion strains, locus YKR026C, strain gcn3, active compounds read low 1.02 | S. cerevisiae deletion strains, locus YKR091W, strain srl3, active compounds read low 1.02 | S. cerevisiae deletion strains, locus YLL001W, strain dnm1, active compounds read low 1.02 | S. cerevisiae deletion strains, locus YLL026W, active compounds read low 1.01 | S. cerevisiae deletion strains, locus YLL041C, strain sdh2, active compounds read low 1.01 | S. cerevisiae deletion strains, locus YLR027C, strain aat2, active compounds read low 1.02 | S. cerevisiae deletion strains, locus YLR039C, strain RIC1, active compounds read low 0.995 | S. cerevisiae deletion strains, locus YLR058C, strain SHM2, active compounds read low 1.01 | S. cerevisiae deletion strains, locus YLR102C, strain apc9, active compounds read low 1.02 | S. cerevisiae deletion strains, locus YLR113W, strain HOG1, active compounds read low 1.01 | S. cerevisiae deletion strains, locus YLR221C, strain rsa3, active compounds read low 1.03 | S. cerevisiae deletion strains, locus YLR258W, strain gsy2, active compounds read low 1.03 | S. cerevisiae deletion strains, locus YLR262C, strain YPT6 (second series), active compounds read low 1.05 | S. cerevisiae deletion strains, locus YLR262C, strain YPT6, active compounds read low 1.03 | S. cerevisiae deletion strains, locus YLR268W, strain sec22, active compounds read low 1.05 | S. cerevisiae deletion strains, locus YLR320W, strain mms22, active compounds read low 1.03 | S. cerevisiae deletion strains, locus YLR330W, strain CHS5, active compounds read low 1.01 | S. cerevisiae deletion strains, locus YLR342W, strain FKS1 (second series), active compounds read low 0.985 | S. cerevisiae deletion strains, locus YLR342W, strain FKS1, active compounds read low 1.02 | S. cerevisiae deletion strains, locus YLR357W, strain rsc2, active compounds read low 1.01 | S. cerevisiae deletion strains, locus YLR370C, strain arc18, active compounds read low 1.01 | S. cerevisiae deletion strains, locus YLR371W, strain rom2, active compounds read low 1.02 | S. cerevisiae deletion strains, locus YLR384C, strain iki3, active compounds read low 1.01 | S. cerevisiae deletion strains, locus YLR418C, strain cdc73, active compounds read low 1 | S. cerevisiae deletion strains, locus YML016C, strain PPZ1, active compounds read low 1.01 | S. cerevisiae deletion strains, locus YML032C, strain rad52, active compounds read low 1.03 | S. cerevisiae deletion strains, locus YML120C, strain ndi1, active compounds read low 1.02 | S. cerevisiae deletion strains, locus YML124C, strain tub3, active compounds read low 1.01 | S. cerevisiae deletion strains, locus YMR058W, strain fet3, active compounds read low 1.01 | S. cerevisiae deletion strains, locus YMR078C, strain ctf18, active compounds read low 1.02 | S. cerevisiae deletion strains, locus YMR125W, strain sto1, active compounds read low 1.02 | S. cerevisiae deletion strains, locus YMR129W, active compounds read low 1.02 | S. cerevisiae deletion strains, locus YMR205C, strain PFK2, active compounds read low 1.04 | S. cerevisiae deletion strains, locus YMR223W, strain ubp8, active compounds read low 0.991 | S. cerevisiae deletion strains, locus YMR231W, strain pep5, active compounds read low 1.02 | S. cerevisiae deletion strains, locus YMR263W, strain SAP30, active compounds read low 1.01 | S. cerevisiae deletion strains, locus YMR307W, strain GAS1, active compounds read low 0.906 | S. cerevisiae deletion strains, locus YNL067W, strain RPL9B, active compounds read low 1.01 | S. cerevisiae deletion strains, locus YNL071W, strain lat1, active compounds read low 1.02 | S. cerevisiae deletion strains, locus YNL128W, strain TEP1, active compounds read low 1.01 | S. cerevisiae deletion strains, locus YNL153C, strain GIM3, active compounds read low 1.01 and 0.985 | S. cerevisiae deletion strains, locus YNL175C, strain NOP13, active compounds read low 0.974 | S. cerevisiae deletion strains, locus YNL183C, strain NPR1, active compounds read low 0.954 | S. cerevisiae deletion strains, locus YNL197C, strain WHI3, active compounds read low 0.983 | S. cerevisiae deletion strains, locus YNL209W, strain ssb2, active compounds read low 1.02 | S. cerevisiae deletion strains, locus YNL224C, strain SQS1, active compounds read low 0.984 | S. cerevisiae deletion strains, locus YNL233W, strain BNI4, active compounds read low 1.01 | S. cerevisiae deletion strains, locus YNL248C, strain rpa49, active compounds read low 1.01 | S. cerevisiae deletion strains, locus YNL250W, strain rad50, active compounds read low 1.02 | S. cerevisiae deletion strains, locus YNL271C, strain bni1, active compounds read low 1.02 | S. cerevisiae deletion strains, locus YNL298W, strain CLA4, active compounds read low 1.01 | S. cerevisiae deletion strains, locus YNL307C, strain MCK1, active compounds read low 1.02 | S. cerevisiae deletion strains, locus YNL322C, strain KRE1 (second series), active compounds read low 1.01 | S. cerevisiae deletion strains, locus YNL322C, strain KRE1, active compounds read low 1.01 and 0.973 | S. cerevisiae deletion strains, locus YNR049C, strain mso1, active compounds read low 1.01 | S. cerevisiae deletion strains, locus YNR052C, strain pop2, active compounds read low 1.01 | S. cerevisiae deletion strains, locus YOL006C, strain TOP1, active compounds read low 1.01 | S. cerevisiae deletion strains, locus YOL012C, strain htz1 1.06 | S. cerevisiae deletion strains, locus YOL147C, strain pex11, active compounds read low 1.01 | S. cerevisiae deletion strains, locus YOR001W, strain rrp6, active compounds read low 1 | S. cerevisiae deletion strains, locus YOR061W, strain CKA2, active compounds read low 1 | S. cerevisiae deletion strains, locus YOR069W, strain VPS5, active compounds read low 1.01 | S. cerevisiae deletion strains, locus YOR070C, strain gyp1, active compounds read low 1.01 | S. cerevisiae deletion strains, locus YOR080W, strain dia2, active compounds read low 1.01 | S. cerevisiae deletion strains, locus YOR083W, strain WHI5 (second series), active compounds read low 0.98 | S. cerevisiae deletion strains, locus YOR083W, strain WHI5, active compounds read low 1.03 | S. cerevisiae deletion strains, locus YOR106W, strain vam3, active compounds read low 1.02 | S. cerevisiae deletion strains, locus YOR136W, strain idh2, active compounds read low 1.01 | S. cerevisiae deletion strains, locus YOR144C, strain elg1, active compounds read low 1.01 | S. cerevisiae deletion strains, locus YOR184W, strain ser1, active compounds read low 1.02 | S. cerevisiae deletion strains, locus YOR231W, strain MKK1, active compounds read low 0.985 | S. cerevisiae deletion strains, locus YOR265W, strain rbl2, active compounds read low 1.01 | S. cerevisiae deletion strains, locus YOR270C, strain vph1, active compounds read low 1.03 | S. cerevisiae deletion strains, locus YOR290C, strain snf2, active compounds read low 1.03 | S. cerevisiae deletion strains, locus YOR316C, strain cot1, active compounds read low 1.02 | S. cerevisiae deletion strains, locus YPL051W, strain arl3, active compounds read low 1 | S. cerevisiae deletion strains, locus YPL055C, strain LGE1, active compounds read low 1.01 and 0.95 | S. cerevisiae deletion strains, locus YPL078C, strain atp4, active compounds read low 1.01 | S. cerevisiae deletion strains, locus YPL106C, strain sse1, active compounds read low 1.03 | S. cerevisiae deletion strains, locus YPL240C, strain hsp82, active compounds read low 1.02 | S. cerevisiae deletion strains, locus YPL241C, strain CIN2, active compounds read low 1 | S. cerevisiae deletion strains, locus YPL256C, strain CLN2, active compounds read low 0.982 | S. cerevisiae deletion strains, locus YPR119W, strain clb2, active compounds read low 1.02 | S. cerevisiae deletion strains, locus YPR141C, strain kar3, active compounds read low 1.01 | S. cerevisiae deletion strains, locus YPR163C, strain tif3, active compounds read low 1.02 | S. cerevisiae deletion strains, locus YPR167C, strain met16, active compounds read low 1.02 | S. cerevisiae deletion strains, strain wtn01, active compounds read low 1.03 | S. cerevisiae strains, strain wild type, active compounds read low 1.01
